In the experiment the test system is zebrafish Glucocorticoid Receptor (GR), gene 553740. The experiment can be described thus: ATG_zfGR_EcoTox2: Attagene TRANS-FACTORIAL EcoTox-2 HepG2 Assay for zebrafish Glucocorticoid Receptor (GR). On the procedure: ATG_EcoTox2 is a cell-based, multiplexed assay created by modifying the existing Attagene TRANS-FACTORIAL system to include a panel of nuclear receptors from some or all the following species: human (Homo sapiens), african clawed frog (Xenopus laevis), rainbow trout (Oncorhynchus mykiss), japanese medaka (Oryzias latipes), and zebrafish (Danio rerio). The ECOTOX2-FACTORIAL format uses HepG2, a human liver cell line, with measurements taken at 24 hours after chemical dosing in a 24-well plate. ATG_zfGR_EcoTox2 is one of 29 assay components calculated in the ATG_EcoTox2 assay. It is designed to make measurements of mRNA induction, a form of inducible reporter, as detected with fluorescence intensity signals by Reverse transcription polymerase chain reaction (RT-PCR) and Capillary electrophoresis technology.The assay endpoint ATG_zfGR_EcoTox2 was analyzed in the positive analysis fitting direction relative to DMSO as the negative control and baseline of activity. Using a type of inducible reporter, measures of mRNA for gain-of-signal activity can be used to understand the reporter gene at the transcription factor-level as they relate to the gene for glucocorticoid receptor. Furthermore, this assay endpoint can be referred to as a primary readout, because this assay has produced multiple assay endpoints where this one serves a reporter gene function. […]

In PubChem BioAssay AID2284345 (EPA ToxCast) one finds outcome data, which are given here for two molecules.

Molecules are shown by their SMILES. Records with an inconclusive call do not appear. The source made the active and inactive calls. Rule for the calls: active = hit-call score of the fitted dose curve at least 0.9, where 1 is the maximum; inconclusive = response in the unintended direction; inactive = score below 0.9.

In the case of `O=S(=O)(O)C(F)(F)C(F)(F)C(F)(F)C(F)(F)C(F)(F)C(F)(F)F`, the molecule was called inactive.

For `O=P(Oc1ccccc1)(Oc1ccccc1)Oc1ccccc1`, the molecule was called inactive.
